Assay results reported in PubChem BioAssay AID1159580 (chemical genetic matrix, 2015).
About 2,000 (36%) of roughly 5,500 compounds were called active. Another 18% or so got no clear call; they are omitted. Cut-off read from the data, not from the text of the source: active = normalized growth mostly below about 0.91 (no sharp cut-off); inconclusive = no clear call, values can overlap the other calls; inactive = mostly above about 0.92. The list shows a part of the results.

Test: chemical genetic growth profiling, strain panel (AID 1159580);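 note: tested at 20 µM; growth read once vehicle control cultures reached saturation at 30 °C; 1 = growth at the plate median or of vehicle wells; lower values mean less growth of the strain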
Settings: S. cerevisiae deletion strains, growth OD
[1] = locus YAL021C, strain ccr4, stronger effect = lower value
[2] = locus YAL026C, strain drs2, stronger effect = lower value
[3] = locus YAL030W, strain snc1, stronger effect = lower value
[4] = locus YBL061C, strain skt5, stronger effect = lower value
[5] = locus YBR009C, strain hhf1, stronger effect = lower value
[6] = locus YBR023C, strain chs3, stronger effect = lower value
[7] = locus YBR171W, strain sec66, stronger effect = lower value
[8] = locus YBR231C, strain swc5, stronger effect = lower value
[9] = locus YBR279W, strain paf1, stronger effect = lower value
[10] = locus YCL011C, strain gbp2, stronger effect = lower value
[11] = locus YCL016C, strain dcc1, stronger effect = lower value
[12] = locus YCL061C, strain MRC1, stronger effect = lower value
[13] = locus YCL069W, strain vba3, stronger effect = lower value
[14] = locus YCR088W, strain abp1, stronger effect = lower value
[15] = locus YDL005C, strain med2, stronger effect = lower value
[16] = locus YDL040C, strain nat1, stronger effect = lower value
[17] = locus YDR001C, strain nth1, stronger effect = lower value
[18] = locus YDR069C, strain doa4, stronger effect = lower value
[19] = locus YDR137W, strain rgp1, stronger effect = lower value
[20] = locus YDR159W, strain sac3, stronger effect = lower value
[21] = locus YDR297W, strain sur2, stronger effect = lower value
[22] = locus YDR334W, strain swr1, stronger effect = lower value
[23] = locus YDR335W, strain msn5, stronger effect = lower value
[24] = locus YDR392W, strain spt3, stronger effect = lower value
[25] = locus YEL003W, strain gim4, stronger effect = lower value
[26] = locus YEL037C, strain rad23, stronger effect = lower value
[27] = locus YEL061C, strain CIN8 (second series), stronger effect = lower value
[28] = locus YER015W, strain faa2, stronger effect = lower value
[29] = locus YER016W, strain bim1, stronger effect = lower value
[30] = locus YER111C, strain swi4, stronger effect = lower value
[31] = locus YER155C, strain BEM2 (second series), stronger effect = lower value
[32] = locus YFR010W, strain ubp6, stronger effect = lower value
[33] = locus YGL167C, strain pmr1, stronger effect = lower value
[34] = locus YGL173C, strain kem1, stronger effect = lower value
[35] = locus YGL227W, strain vid30, stronger effect = lower value
[36] = locus YGL240W, strain doc1, stronger effect = lower value
[37] = locus YGL253W, strain hxk2, stronger effect = lower value
[38] = locus YHR013C, strain ard1, stronger effect = lower value
[39] = locus YHR027C, strain rpn1, stronger effect = lower value
[40] = locus YHR030C, strain SLT2, stronger effect = lower value
[41] = locus YHR079C, strain IRE1, stronger effect = lower value
[42] = locus YHR142W, strain chs7, stronger effect = lower value
[43] = locus YJL092W, strain hpr5, stronger effect = lower value
[44] = locus YJL095W, strain BCK1 (second series), stronger effect = lower value
[45] = locus YJL095W, strain BCK1, stronger effect = lower value
[46] = locus YJL115W, strain asf1, stronger effect = lower value
[47] = locus YJL129C, strain trk1, stronger effect = lower value
[48] = locus YJL154C, strain vps35, stronger effect = lower value
[49] = locus YJL164C, strain tpk1, stronger effect = lower value
[50] = locus YJL166W, strain qcr8, stronger effect = lower value
[51] = locus YJR066W, strain TOR1, stronger effect = lower value
[52] = locus YKL160W, strain elf1, stronger effect = lower value
[53] = locus YKR026C, strain gcn3, stronger effect = lower value
[54] = locus YKR091W, strain srl3, stronger effect = lower value
[55] = locus YLL001W, strain dnm1, stronger effect = lower value
[56] = locus YLL026W, stronger effect = lower value
[57] = locus YLL041C, strain sdh2, stronger effect = lower value
[58] = locus YLR027C, strain aat2, stronger effect = lower value
[59] = locus YLR113W, strain HOG1, stronger effect = lower value
[60] = locus YLR221C, strain rsa3, stronger effect = lower value
[61] = locus YLR258W, strain gsy2, stronger effect = lower value
[62] = locus YLR262C, strain YPT6 (second series), stronger effect = lower value
[63] = locus YLR320W, strain mms22, stronger effect = lower value
[64] = locus YLR342W, strain FKS1, stronger effect = lower value
[65] = locus YLR357W, strain rsc2, stronger effect = lower value
[66] = locus YLR370C, strain arc18, stronger effect = lower value
[67] = locus YLR384C, strain iki3, stronger effect = lower value
[68] = locus YML120C, strain ndi1, stronger effect = lower value
[69] = locus YMR058W, strain fet3, stronger effect = lower value
[70] = locus YMR125W, strain sto1, stronger effect = lower value
[71] = locus YMR129W, stronger effect = lower value
[72] = locus YMR205C, strain PFK2, stronger effect = lower value
[73] = locus YMR231W, strain pep5, stronger effect = lower value
[74] = locus YNL071W, strain lat1, stronger effect = lower value
[75] = locus YNL183C, strain NPR1, stronger effect = lower value
[76] = locus YNL209W, strain ssb2, stronger effect = lower value
[77] = locus YNL248C, strain rpa49, stronger effect = lower value
[78] = locus YNL322C, strain KRE1 (second series), stronger effect = lower value
[79] = locus YNR049C, strain mso1, stronger effect = lower value
[80] = locus YOR001W, strain rrp6, stronger effect = lower value
[81] = locus YOR070C, strain gyp1, stronger effect = lower value
[82] = locus YOR080W, strain dia2, stronger effect = lower value
[83] = locus YOR083W, strain WHI5, stronger effect = lower value
[84] = locus YOR106W, strain vam3, stronger effect = lower value
[85] = locus YOR231W, strain MKK1, stronger effect = lower value
[86] = locus YOR265W, strain rbl2, stronger effect = lower value
[87] = locus YOR270C, strain vph1, stronger effect = lower value
[88] = locus YOR290C, strain snf2, stronger effect = lower value
[89] = locus YPL051W, strain arl3, stronger effect = lower value
[90] = locus YPL078C, strain atp4, stronger effect = lower value
[91] = locus YPL106C, strain sse1, stronger effect = lower value
[92] = locus YPL240C, strain hsp82, stronger effect = lower value
[93] = locus YPL256C, strain CLN2, stronger effect = lower value

Measured: normalized growth

COc1cc(/C=C/C(=O)/C=C(O)/C=C/c2ccc(O)c(OC)c2)ccc1O
inactive: [51] 0.828
active: [1] 0.0789 | [2] 0.118 | [3] 0.157 | [4] 0.175 | [5] 0.149 | [6] 0.172 | [7] 0.132 | [8] 0.091 | [9] 0.307 | [10] 0.184 | [11] 0.4 | [12] 0.216 | [13] 0.224 | [14] 0.265 | [15] 0.089 | [16] 0.0875 | [17] 0.249 | [18] 0.0822 | [19] 0.149 | [20] 0.112 | locus YDR195W, strain ref2 0.156 | [21] 0.187 | [22] 0.109 | [23] 0.0992 | [24] 0.14 | [25] 0.0989 | [26] 0.155 | [27] 0.243 | [28] 0.119 | [29] 0.396 | [30] 0.094 | [31] 0.242 | [32] 0.187 | [33] 0.177 | [34] 0.107 | [35] 0.507 | [36] 0.399 | [37] 0.224 | [38] 0.178 | [39] 0.0816 | [40] 0.653 | [41] 0.574 | [42] 0.0884 | [43] 0.222 | [44] 0.0924 | [45] 0.546 | [46] 0.313 | [47] 0.108 | [48] 0.251 | [49] 0.143 | [50] 0.0762 | [52] 0.433 | [53] 0.229 | [54] 0.304 | [55] 0.212 | [56] 0.131 | [57] 0.0974 | [58] 0.161 | [59] 0.227 | [60] 0.204 | [61] 0.17 | [62] 0.142 | [63] 0.163 | [64] 0.173 | [65] 0.34 | [66] 0.171 | [67] 0.155 | [68] 0.115 | [69] 0.0838 | [70] 0.16 | [71] 0.276 | [72] 0.134 | [73] 0.134 | [74] 0.269 | [75] 0.761 | [76] 0.0983 | [77] 0.443 | [78] 0.16 | [79] 0.175 | [80] 0.139 | [81] 0.416 | [82] 0.0852 | [83] 0.203 | [84] 0.0922 | [85] 0.575 | [86] 0.159 | [87] 0.115 | [88] 0.101 | [89] 0.118 | [90] 0.182 | [91] 0.251 | [92] 0.294 | [93] 0.494

COc1cc(O)c(C(=O)/C=C/c2ccc(OC)c(O)c2)c(OC)c1
active: [2] 0.906 | [5] 0.846 | [6] 0.912 | locus YDR195W, strain ref2 1.17 [resistant] | [24] 0.413 | [31] 0.765 | [37] 0.806 | [42] 0.712 | [44] 0.86 | [47] 0.852 | [49] 0.842 | [50] 0.799 | locus YJL187C, strain SWE1, stronger effect = lower value 0.914 | [52] 0.893 | [55] 0.891 | [56] 0.857 | [58] 0.841 | [60] 0.79 | [61] 0.903 | [62] 0.752 | [63] 0.793 | [68] 0.828 | [69] 0.847 | [72] 0.845 | [74] 0.566 | [81] 0.895 | [83] 0.859 | [84] 0.822 | [88] 0.751 | [89] 0.856 | [90] 0.796
inactive: [1] 0.994 | [3] 0.961 | [4] 0.939 | [7] 0.993 | [8] 0.925 | [9] 0.965 | [10] 0.91 | [11] 0.971 | [12] 0.954 | [13] 0.946 | [14] 0.995 | [15] 1.01 | [16] 1.01 | [17] 0.992 | [18] 1.06 | [19] 0.912 | [20] 0.929 | [21] 1.01 | [22] 0.983 | [23] 0.935 | [25] 0.927 | [26] 0.988 | [27] 0.918 | [28] 0.956 | [29] 1.02 | [30] 0.98 | [32] 0.959 | [33] 1.02 | [34] 0.939 | [35] 0.96 | [36] 0.946 | [38] 1.02 | [39] 0.987 | [40] 0.922 | [41] 0.943 | [43] 0.957 | [45] 0.941 | [46] 1 | [48] 1.02 | [51] 0.897 | [53] 0.992 | [54] 1.01 | [57] 1.01 | [59] 0.982 | [64] 1 | [65] 0.933 | [66] 0.944 | [67] 1.03 | [70] 0.9 | [71] 0.992 | [73] 0.98 | [75] 0.958 | [76] 1.01 | [77] 0.909 | [78] 0.997 | [79] 0.997 | [80] 0.905 | [82] 1.01 | [85] 0.931 | [86] 0.988 | [87] 0.833 | [91] 0.929 | [92] 0.976 | [93] 0.942
